In PubChem BioAssay (NCATS):
Records with an inconclusive call do not appear. Where a call stands in place of a potency, no number is given. Activity calls are given as the source filed them. The call rests on the fitted dose curve; in most records, active means well fitted inhibition curve with a large enough effect; inconclusive means small, poorly fitted or top-dose-only effect; inactive means no such curve, though single readings can be large or run the other way.

Assays:
[1] = tested on: Zika virus NS2B-NS3 protease (unlinked complex); experiment: Primary screen GU Rhodamine qHTS for Zika virus inhibitors: Unlinked NS2B-NS3 protease assay (AID 1347159); further: nearly all actives have a fitted effect of over 60% in size
In short: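 Enzyme 25 nM in Tris-HCl pH 8.0 + 0.01% Tween 20; compounds up to 114 microM, 15 min RT dark; + Rhod110 substrate 1.5 microM; read t0 and 15 min; delta fluorescence → % inhibition → 4-parameter Hill fit.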

[2] = tested on: Zika virus NS2B-NS3 protease (linked construct); experiment: Primary screen NINDS Rhodamine qHTS for Zika virus inhibitors (AID 1347160); further: nearly all actives have a fitted effect of over 55% in size
In short: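 Enzyme (25 nM, linked NS2B-NS3) was preincubated 15 min with compound in 10 mM Tris-HCl pH 8.0, 0.01% Tween 20. Rhodamine110 substrate (1.5 microM) was then added and fluorescence read at start and after 15 min.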

For `C=C[C@]1(C)C[C@H](O)[C@@H]2[C@H](OC(=O)[C@@H]2C)C1/C(C)=C/O[C@@H]1O[C@H](CO)[C@@H](O)[C@H](O)[C@H]1O` (stereo partly specified), the Potency [1] was “inactive” and the Potency [2] was “inactive”.
With `CC(C)=CCC[C@](C)(O)[C@H]1CC[C@]2(C)[C@@H]1[C@H](O)CC1[C@@]3(C)CC[C@H](O)C(C)(C)[C@@H]3[C@@H](O[C@@H]3O[C@H](CO)[C@@H](O)[C@H](O)[C@H]3O[C@@H]3O[C@H](CO)[C@@H](O)[C@H](O)[C@H]3O)C[C@]12C` (stereo partly specified) the Potency [1] was “inactive” and the Potency [2] was “inactive”.
In the case of `CC1(C)CC[C@]2(C(=O)O[C@@H]3O[C@H](CO)[C@@H](O)[C@H](O)[C@H]3O)CC[C@]3(C)C(=CCC4[C@@]5(C)CC[C@H](O[C@@H]6O[C@H](C(=O)O)[C@@H](O)[C@H](O[C@@H]7O[C@H](CO)[C@H](O)[C@H](O)[C@H]7O)[C@H]6O)C(C)(C)C5CC[C@]43C)C2C1` (stereo partly specified), the Potency [1] was “inactive” and the Potency [2] was “inactive”.
With `COc1ccc(C2(O)c3ccccc3NC(=O)C2O)cc1` (stereo unspecified) the Potency [1] was “inactive” and the Potency [2] was “inactive”.
With `CC(=O)C=C=C1C(C)(C)CC(O[C@@H]2O[C@H](CO)[C@@H](O)[C@H](O)[C@H]2O)CC1(C)O` (stereo partly specified) the Potency [1] was “inactive” and the Potency [2] was “inactive”.
In the case of `CC1(C)CC[C@]2(C(=O)O)[C@H](O)C[C@]3(C)C(=CCC4[C@@]5(C)CC[C@H](O[C@@H]6O[C@H](CO[C@@H]7OC[C@H](O)[C@H](O)[C@H]7O[C@@H]7OC[C@@H](O)[C@H](O)[C@H]7O)[C@@H](O)[C@H](O)[C@H]6O[C@@H]6O[C@H](CO)[C@@H](O)[C@H](O)[C@H]6O)C(C)(C)C5CC[C@]43C)[C@@H]2C1` (stereo partly specified), the Potency [1] was “inactive” and the Potency [2] was “inactive”.
`C=C1C(=O)OC2C1C(O)CC1(C)C(O)CCC(C=O)C21` (stereo unspecified) was tested, and the Potency [1] was “inactive” and the Potency [2] was “inactive”.
In the case of `COc1ccc(CN2C(=O)C(=O)c3cc(S(=O)(=O)N4CCC[C@H]4COc4cccnc4)ccc32)cc1`, the Potency [1] was “inactive” and the Potency [2] was “inactive”.
`C=C(CO)C12OC1C1(C)C(=CC2=O)C(O)C(O)CC1C` (stereo unspecified) was tested, and the Potency [1] was “inactive” and the Potency [2] was “inactive”.
`COc1cc(Br)c(S(=O)(=O)Nc2ccc(C(F)(F)F)c(O[C@@H]3CCN(C)C3)c2)cc1OC` was tested, and the Potency [1] was “inactive” and the Potency [2] was “inactive”.
`CC1(C)CC(NC(=O)C(=O)Nc2ccc(Br)cc2)CC(C)(C)N1` was tested, and the Potency [1] was “inactive” and the Potency [2] was “inactive”.
With `C=CC(C)(C)c1[nH]c2cc3c(cc2c1CC1NC(=O)C2=CCCN2C1=O)C=CC(C)(C)O3` (stereo unspecified) the Potency [1] was “inactive” and the Potency [2] was “inactive”.
For `CC1OC(OCC2OC(OC3CCC4(C)C(CCC5(C)C4CC=C4C6CC(C)(C)CCC6(C(=O)OC6OC(CO)C(O)C(O)C6O)CCC45C)C3(C)CO)C(O)C(O)C2O)C(O)C(O)C1O` (stereo unspecified), the Potency [1] was “inactive” and the Potency [2] was “inactive”.
With `C[C@@H]1O[C@@H](O[C@H]2[C@H](O)[C@@H](O)[C@H](O[C@H]3[C@H](O[C@H]4CC[C@@]5(C)C(=CC[C@@H]6C5CC[C@]5(C)[C@@H]7[C@H](C[C@@H]65)O[C@]5(CC[C@@](C)(CO[C@@H]6O[C@H](CO)[C@@H](O)[C@H](O)[C@H]6O)O5)[C@H]7C)C4)O[C@H](CO)[C@@H](O)[C@@H]3O)O[C@@H]2CO)[C@H](O)[C@H](O)[C@H]1O` (stereo partly specified) the Potency [1] was “inactive” and the Potency [2] was “inactive”.
For `CC(=O)O[C@]1(C(C)=O)CC[C@H]2[C@@H]3C[C@H](C)C4=CC(=O)C=C[C@]4(C)[C@@]3(F)[C@@H](O)C[C@@]21C`, the Potency [1] was “inactive” and the Potency [2] was “inactive”.
For `CCc1ccc(Cc2ccc3c(c2)[C@]2(OC3)O[C@H](CO)[C@@H](O)[C@H](O)[C@H]2O)cc1`, the Potency [1] was “inactive” and the Potency [2] was “inactive”.
`C[S+](CC[C@H](N)C(=O)[O-])C[C@H]1O[C@@H](n2cnc3c(N)ncnc32)[C@H](O)[C@@H]1O` (stereo partly specified) was tested, and the Potency [1] was “inactive” and the Potency [2] was “inactive”.
In the case of `COc1ccc(CNC(=O)c2sc3nc(C)cc(C)c3c2N)cc1`, the Potency [1] was “inactive” and the Potency [2] was “inactive”.
With `CN(C)C1CCN(C(=O)c2ccc(NC(=O)Nc3ccc(-c4nc(N5CCOCC5)nc(N5CCOCC5)n4)cc3)cc2)CC1` the Potency [1] was “inactive” and the Potency [2] was “inactive”.
For `Cc1cc(Nc2nc(NC(C)c3ncc(F)cn3)ncc2Cl)n[nH]1` (stereo unspecified), the Potency [1] was “inactive” and the Potency [2] was “inactive”.
In the case of `CN1CCc2nc(C(=O)N[C@@H]3C[C@@H](C(=O)N(C)C)CC[C@@H]3NC(=O)C(=O)Nc3ccc(Cl)cn3)sc2C1`, the Potency [1] was “inactive” and the Potency [2] was “inactive”.
In the case of `O=C1C=CC2OC(c3ccccc3)C(O)C2O1` (stereo unspecified), the Potency [1] was “inactive” and the Potency [2] was “inactive”.
For `C=C1[C@H](OC(C)=O)[C@H]2[C@@H](OC(C)=O)[C@](C)(OC(C)=O)C[C@]2(OC(C)=O)C(=O)[C@H](C)/C=C/C(C)(C)C(=O)[C@H](OC(=O)C(C)C)[C@H]1OC(C)=O`, the Potency [1] was “inactive” and the Potency [2] was “inactive”.
